Laboratory results reported in ChEMBL document CHEMBL3988442, “University of Dundee, Small-Polar-MMV Screening Library” (2021).
Out of some 38,000 compounds screened, about 1,200 (3.2%) showed an effect of 50% or more. The median lay at about -58%. Many of the other results were omitted from the sample, so strong results are more common in it than they were.

system: Plasmodium falciparum; test: Calibr Malaria Delayed Death Assay SOP; type: functional, organism-based; set-up: scale not given: in the data most compounds retested in dose-response had high values; details: concentration 4.99e-06 (unit not given; other assays of the set use mol/L)

Structure (SMILES)	Percent Effect [%]
CS(=O)(=O)N1CC[C@H](c2nc3ccc(C(F)(F)F)cc3[nH]2)C1	-89.81
COC1CCN(CCNC(=O)NC(C)c2cccc(Cl)c2)CC1 (centres undefined)	23.1
Cc1cc(C)n(CC(C)NCCn2nc(C)c(Cl)c2C)n1 (centres undefined)	-54.04
O=C(Nc1cccc(OCC(F)F)n1)c1ccncc1F	-156.1
O=C1CC2(CCN(CCCF)CC2)CN1Cc1cc(F)cc(F)c1	33.68
O=C1CCC2(CCN(CC[C@H](O)c3ccccc3)CC2)CN1CCO	-15.36
COc1ccc(CNc2nc(C3CC3)nc3c(C)nn(C)c23)cc1	25.99
CCC(c1ccc(F)cc1)S(=O)(=O)CCO (centres undefined)	-152
CN(CCCOc1ccccc1)S(=O)(=O)c1cnn(C)c1	-2.544
CC(Cn1cccn1)NC(=O)N1CCN(Cc2ccco2)CC1 (centres undefined)	-74.02
CCn1nccc1CNc1nc(N)nc2c1nc(C)n2C	-33.19
CCNC(=O)NC(=O)CNc1cccc(C(=O)c2ccccc2)c1	-85.13
Cc1c(C(=O)NCC2CCN(C)C2)n(C)c2c(C)cccc12 (centres undefined)	8.044
O=C(Nc1cn[nH]c1)N1CCCCCC1c1ccncc1 (centres undefined)	-103.8
CCC(O)(CNCc1ccncc1)c1ccc(Br)cc1 (centres undefined)	3.807
CS(=O)(=O)N1CCC2(CCN(C(=O)c3cccnc3)CC2)C1.O=C(O)C(F)(F)F	-35.24
Cc1ccc(-c2cc(CNc3ncnc4c3CCNCC4)no2)cc1	62.41
CCn1cc(-c2cc(C(F)(F)F)nc(NC3CCCC3)n2)c(C)n1	-77.03
CCc1cc(CN(C)C(=O)c2cnc3c(c2)nc(N)n3CC)on1	-104.3
CC1N(c2cnn(C)c2)C(=O)COC12CCN(Cc1ccoc1)CC2 (centres undefined)	-59.84
CC(C)Oc1ccc(CNC(=O)c2cc(C(N)=O)cs2)cc1F	-80.32
OC(CN1CCC(c2ccn[nH]2)CC1)c1ccc(F)cc1F (centres undefined)	-72.07
Cl.NC(CC1CCCC1)c1ccccc1 (centres undefined)	67
CN1C[C@H]2N(c3ncccn3)CCC[C@@]2(C(=O)NCC2CC2)C1.O=C(O)C(F)(F)F	-55.87

Structure (SMILES)	Percent Effect [%]
Cc1nc[nH]c1-c1nccn1CCN1CCCC1=O	-100.3
CCc1nc(C(=O)N2CCN(C)c3ccccc32)c[nH]1	-108.8
Cn1cnc(S(=O)(=O)NCCC(O)c2ccc3c(c2)OCO3)c1 (centres undefined)	-141.1
CCC[C@H]1CN(S(=O)(=O)c2cc(C)ccc2F)C[C@@H]1N	52.25
COc1cccc(CNc2nc(N3CCOCC3)ns2)c1OC	-58.35
CN(Cc1ccco1)[C@@H]1CN(Cc2ccccn2)C[C@@H]2CCCO[C@@H]21.O=C(O)C(F)(F)F.O=C(O)C(F)(F)F.O=C(O)C(F)(F)F	29.58
Cn1cc(CNC2CCCOc3c(Cl)cccc32)cn1 (centres undefined)	17.16
O=C(COc1ccc(Cl)cc1)N1CCOCC1c1ncon1 (centres undefined)	-73.82
Nc1nc(CC(=O)N2CCCC(CCc3cccc(F)c3)C2)cc(=O)[nH]1 (centres undefined)	-43.06
Cc1nnc(N2CC[C@H](OCC3CC3)[C@@H](Cc3ccccc3)C2)s1.O=C(O)C(F)(F)F	-5.425
COC1COC2(CCN(C(=O)c3ccc4ccccc4c3)CC2)C1 (centres undefined)	-205.6
O=C(c1ccc(F)c(Br)c1)N1CCCN2CCCC2C1 (centres undefined)	22.61
CC(C)CNC(=O)CSC1CCc2ccccc2NC1=O (centres undefined)	-170.7
CCOc1cccc(C(C)NCc2ccc(OC)c(OC)c2OC)c1 (centres undefined)	77.1
Cc1nn(C)c(N(C)C)c1CNC1CCOc2c(F)cccc21 (centres undefined)	-94.95
CC(NC1(CNC(=O)OC(C)(C)C)CCOCC1)c1ccccc1 (centres undefined)	-63.28
COc1c(CNC2CCN(C(=O)C(C)C)CC2)c(C(C)C)nn1C	-79.75
Cc1nc(C2CCCNC2)cc(N(Cc2nccn2C)C2CC2)n1 (centres undefined)	7.981
CNc1oc(-c2cc(S(=O)(=O)N3CCCC3)c(C)o2)nc1C#N	-60.45
CCc1nc2n(n1)CC(NCc1noc(-c3ccc(C)cc3)n1)CC2 (centres undefined)	-102.8
COc1ncccc1CNCc1c(C(C)C)nn(C)c1Cl	51.46
CC(C)OCCN1CCN(c2ccc(Cl)cn2)CC1	-78.08
CCCNC(=O)c1cc2c(s1)CCN2C(=O)c1ccccc1	-140.9
COCC1CC2(CCN(Cc3ccco3)CC2)CN1C(C)C.O=C(O)C(F)(F)F.O=C(O)C(F)(F)F (centres undefined)	63.6

Structure (SMILES)	Percent Effect [%]
C=Cc1cccc(CN2C[C@@H](CN(C)CC)[C@@H](CO)C2)c1	87.24
CCC[C@@H]1CN(C(=O)c2conc2-c2ccccc2)C[C@H]1N(C)C	50.45
CCCn1ncc2c(C(=O)NC(C)Cn3cccn3)cc(C3CC3)nc21 (centres undefined)	-124.5
CNc1cc(C)nc(-c2cc(NCCO)nc3[nH]ccc23)n1	-113.9
COCC(=O)N(Cc1ccc2[nH]ccc2c1)C1CC1	-74.09
CC(C)OCCCNC(=O)CN1C=Nc2ccccc2S1(=O)=O	-92.03
COc1cccc(-c2n[nH]cc2CNC2CCC(O)CC2)c1.Cl (centres undefined)	-76.02
CN(Cc1cccs1)c1cc(N2CCCC2CO)ncn1 (centres undefined)	-120.2
CC(=O)N1CCN(C(=O)Cn2ccc3c(Cl)cccc32)CC1	-40.91
COC(=O)c1c(C(F)(F)F)cnc(OC)c1Cl	-7.4
CC(NCc1ccc(C(N)=O)cc1)c1ccc(Cl)c(Cl)c1.Cl (centres undefined)	4.882
CCn1nc(C)c(CN(CCOC)Cc2ccccn2)c1C	-17.72
CCc1nnc(CN2CCCCC2Cn2cncn2)o1 (centres undefined)	-69.23
Fc1ccc(Sc2ccccc2CNC2=NCCN2)cc1.I	79.96
COc1ccc(CN2C[C@@H](CN(C)C)[C@@H](CO)C2)cc1OC	-68.69
COC(C)(C)C(=O)NCC1CCN(Cc2cc3ccccc3[nH]2)C1 (centres undefined)	-53.37
Cc1cc(N2CCC(O)CC2)nc(C)n1	-73.43
COc1ncccc1C1CC(=O)Nc2cc(NS(C)(=O)=O)ccc21 (centres undefined)	-136.9
c1ccc(CO[C@H]2CO[C@@]3(CCCN(Cc4ccncc4)C3)C2)nc1	-35.86
CCc1nc(N)nc(N2CCCC3(CCN(C)CC3)CC2)c1C	75.43
CC(C)N1[C@H](Cn2cccn2)C[C@@H]2CN(Cc3ccoc3)CC[C@@H]21.O=C(O)C(F)(F)F.O=C(O)C(F)(F)F.O=C(O)C(F)(F)F	39.12
Cc1ccc(CNCc2c(C(C)C)nn(C)c2N2CCOCC2)s1	43.54
Cc1ccc(CN2CCCC3(CCN(Cc4ccoc4)CC3)C2)cc1.O=C(O)C(F)(F)F.O=C(O)C(F)(F)F	79.2
CCN(CC)Cc1cc(=O)n2c(n1)CN(C(=O)c1ccnnc1)CCC2.O=C(O)C(F)(F)F	-110.9

Structure (SMILES)	Percent Effect [%]
COc1ccc(NC(=O)Nc2cnc(N3CCN(C)CC3)nc2)cc1Cl	87.5
CC(C(N)=O)N(C)Cc1ccccc1C(F)(F)F (centres undefined)	-7.943
Cn1cc(CN2CC[C@H]3O[C@H](C(=O)NC4CC4)CC[C@H]32)c2ccccc21.O=C(O)C(F)(F)F	22.79
Cc1ccc(NC(C(N)=O)c2ccc(F)cc2)cc1 (centres undefined)	-42.35
CCn1cc(CN2CCN(Cc3cccc(OC)c3)C(=O)C2)cc1C#N	47.6
CCC(N)C(=O)N1CCC(OCc2ccc(Cl)c(Cl)c2)CC1.Cl (centres undefined)	65.86
CS(=O)(=O)NC[C@H]1Cn2c(-c3ccccc3)cnc2CO1	-22.21
CC(CO)(NC(=O)NCCc1ccc(Br)s1)C1CC1 (centres undefined)	-76.18
CCc1nc(CN2CCCN(C(=O)CCCOC)CC2)cs1	-51.29
CC(C)C(C)NC(=O)CNc1cc2c(cc1Cl)NC(=O)CO2 (centres undefined)	-65.88
CCn1ccnc1CN(C)C(=O)Cn1ccc2ccccc2c1=O	-48.52
Cc1ccc(CNCC2CCCN2c2cccnn2)s1 (centres undefined)	44
CCOC(=O)CN(C)Cc1cnc(C)s1	-144.9
CNC(=O)Cc1cc2nccc(-c3c(OC)cccc3OC)n2n1	-192.8
COc1cc(CN2CCCC2)ccc1Oc1ccc2c(c1)CC(CN)O2 (centres undefined)	58.6
COc1nn(C)c2c1CCCN(C(=O)c1ccc3ccccc3n1)C2.O=C(O)C(F)(F)F	-93.98
Cn1cccc1C(=O)N1CCn2nnc(COc3cccnc3)c2C1.O=C(O)C(F)(F)F	-3.271
CN(Cc1cccnc1)[C@@H]1CN(c2ncc(F)cn2)[C@@H]2CCCO[C@H]12	-11.41
CC(NC1CCN(CCS(C)(=O)=O)CC1)c1ccc(Cl)cc1 (centres undefined)	56.47
CCCN(CCC)C(=O)CN(C)Cc1cnc(C)s1	-123.6
COCC(=O)Nc1ccnn1-c1ccc(Cl)cc1	67.79
O=C(O)C(F)(F)F.O=c1cccnn1CC1CN(CC2CCCC2)Cc2nccn2C1 (centres undefined)	-25.12
